# From PubChem BioAssay (NCATS)
# Results filed as inconclusive are left out. Calls of active or inactive are those of the source. Calls come from the whole dose curve; as a rule, active = well fitted inhibition curve with a large enough effect; inconclusive = small, poorly fitted or top-dose-only effect; inactive = no such curve, though single readings can be large or run the other way. Where a SMILES comes first, the peptide text is derived from it.
# Assay: Primary qHTS for inhibitors of nuclear receptor binding SET domain protein 2 (NSD2) in an RCH-ACV wild type WT cells (2C) (AID 1645877); note: nearly all actives have a fitted effect of over 70% in size
# Conditions: RCH-ACV (leukaemia line) NSD2 WT (2C) viability, CellTiter-Glo, 72 h; series mostly up to 44.9 µM; activity change, negative = cell killing: at the top concentration
# % is set by controls: 0 for no effect and ±100 for the full control effect.
Structure (SMILES),outcome,"activity change, negative = cell killing"
C=CCc1ccc(O[C@@H]2O[C@H](CO)[C@@H](O)[C@H](O)[C@H]2O)c(O[C@@H]2O[C@H](CO)[C@@H](O)[C@H](O)[C@H]2O)c1,inactive [at 17.3 µM],
COc1cc(C2Oc3c(OC)cc(/C=C/C(=O)OC4CC(O)(C(=O)O)CC(O)C4O)cc3C2CO)ccc1O (stereo not drawn),inactive [at 17.3 µM],
OC[C@@]1(O)CO[C@@H](OC[C@H]2O[C@@H](Oc3ccccc3)[C@H](O)[C@@H](O)[C@@H]2O)[C@@H]1O,,-0.274% (inactive)
O=C(/C=C/c1ccccc1)O[C@@H]1[C@@H](CO)O[C@@](CO)(O[C@H]2O[C@H](CO)[C@@H](O)[C@H](O)[C@H]2O)[C@H]1O,inactive [at 17.3 µM],
CC1(C)Oc2ncnc(N)c2N=C1c1ccc(C2CCC(CC(=O)O)CC2)cc1 (stereo not drawn),,-3.71% (inactive)
Cc1occc(=O)c1O[C@@H]1O[C@H](COC(=O)CC(C)(O)CC(=O)O)[C@@H](O)[C@H](O)[C@H]1O (stereo partly drawn),,-5.67% [at 17.3 µM] (inactive)
C=C[C@H]1[C@H](O[C@@H]2O[C@H](CO)[C@@H](O)[C@H](OC(=O)/C=C/c3ccc(O)c(OC)c3)[C@H]2O)OC=C2C(=O)OCC[C@]21O,,2.11% [at 17.3 µM] (inactive)
C/C(=C\CCC1(C)C2CC3C(C2)C31C)C(=O)O (stereo not drawn),,-8.2% (inactive)
CC(=O)OC[C@]12[C@H](OC(C)=O)[C@H](OC(=O)c3ccccc3)[C@@H]3[C@@H](OC(C)=O)[C@]1(OC3(C)C)[C@H](C)C[C@H](OC(=O)c1ccccc1)[C@@H]2OC(=O)c1ccccc1,,-11.1% [at 17.3 µM] (inactive)
CC1(C)CC[C@]2(C(=O)O[C@@H]3O[C@H](CO)[C@@H](O)[C@H](O)[C@H]3O)CC[C@]3(C)C(=CCC4[C@@]5(C)C[C@H](O)[C@H](O[C@@H]6OC[C@@H](O)[C@H](O)[C@H]6O)[C@@](C)(CO)C5CC[C@]43C)C2C1 (stereo partly drawn),,2.07% [at 9.23 µM] (inactive)
O=C(O)c1cccc(C(=O)CCC2OC(n3cnc4c(=O)[nH]cnc43)C(O)C2O)c1 (stereo not drawn),,1.5% [at 17.3 µM] (inactive)
C=C1CCC2(OC1)OC1CC3C4CC=C5CC(O)CC(O[C@@H]6OC[C@H](OC(=O)C(O)C(C)CC)[C@H](O)[C@H]6O[C@@H]6O[C@@H](C)[C@H](O)[C@@H](O)[C@H]6O)C5(C)C4CCC3(C)C1C2C (stereo partly drawn),,-9.66% [at 9.23 µM] (inactive)
OC[C@@]1(O)CO[C@H](OC[C@H]2O[C@@H](OC(CCCCc3ccc(O)cc3)CCc3ccc(O)cc3)[C@H](O[C@H]3OC[C@](O)(CO)[C@H]3O)[C@@H](O)[C@@H]2O)[C@@H]1O (stereo partly drawn),inactive [at 17.3 µM],
O=C(O)C(Cc1ccccc1)NC(=O)C1CCCN1 (stereo not drawn) (H-Pro-Phe-OH; configuration not given here),,-4.2% (inactive)
COc1ccnc2[nH]cc(C(=O)C(=O)N3CCN(C(=O)c4ccccc4)CC3C)c12 (stereo not drawn),,-14.5% (inactive)
C[C@H]1[C@H](C)CC[C@]2(C(=O)OC3OC(CO)C(O)C(O)C3O)CC[C@]3(C(=O)O)C(=CCC4[C@@]5(C)CC[C@H](O[C@@H]6O[C@@H](C)[C@H](OC7OC(CO)C(O)C(O)C7O)[C@@H](O)[C@H]6O)C(C)(C)C5CC[C@]43C)[C@H]12 (stereo partly drawn),,-2.86% [at 9.23 µM] (inactive)
CC(NC(=O)CC(=O)O)C(=O)Nc1ccccc1C(N)=O (stereo not drawn),,2.99% (inactive)
O=C(C[C@@H]1C(C(=O)O)=CO[C@@H](O[C@@H]2O[C@H](CO)[C@@H](O)[C@H](O)[C@H]2O)/C1=C\CO)OCCc1ccc(O)c(O)c1,,-1.46% [at 17.3 µM] (inactive)
